This is one part of the list. Unmarked numbers belong to inactive results. Activity calls are given as the source filed them.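 Rule for the calls: active = at least twofold enzyme activation in any of six single-dose repeats, which the averaged readout prints as negative percent; inactive = the rest.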

The target of the experiment is Intestinal-type alkaline phosphatase (Homo sapiens) (UniProt P09923). The experiment is described as follows: human IAP activators, confirmation, biochemical, luminescence, single concentration, uHTS hits (AID 434926). Conditions: purified IAP, CDP-Star luminescence, 30 min; at 8.3 µM; active compounds read low.
Chain of Intestinal-type alkaline phosphatase (Homo sapiens) (P09923 whole entry, looked up): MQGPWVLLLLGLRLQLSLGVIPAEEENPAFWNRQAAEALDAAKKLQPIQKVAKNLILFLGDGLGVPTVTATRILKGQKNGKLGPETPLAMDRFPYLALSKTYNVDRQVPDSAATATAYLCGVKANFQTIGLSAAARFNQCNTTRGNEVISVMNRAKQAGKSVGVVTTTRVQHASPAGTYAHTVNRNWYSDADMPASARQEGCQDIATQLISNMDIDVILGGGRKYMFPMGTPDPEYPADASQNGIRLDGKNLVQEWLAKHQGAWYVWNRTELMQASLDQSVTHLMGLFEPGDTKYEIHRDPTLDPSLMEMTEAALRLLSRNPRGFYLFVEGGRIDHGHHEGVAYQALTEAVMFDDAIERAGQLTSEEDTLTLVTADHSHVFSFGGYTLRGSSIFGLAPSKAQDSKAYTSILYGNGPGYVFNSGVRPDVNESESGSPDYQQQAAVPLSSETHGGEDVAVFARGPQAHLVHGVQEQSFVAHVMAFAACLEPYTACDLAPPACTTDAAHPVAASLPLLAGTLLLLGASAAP
Consider `CCCCOC(=O)Nc1sc2nc(C)cc(C)c2c1-n1cccc1`, for which the activation (%Activity, negative = activation) is -49%.
As for `COc1ccc(C(=O)NNc2cc(C)nc(NNC(=O)c3ccc(OC)cc3)n2)cc1`, the figure is -9.79%; as for `C#CCOCCOCCOCCNc1nc(N2CCN(C(=O)CCCCCCCCCCNC(=O)[C@H]([C@@H](C)CC)n3cc(CCCCN=C(N)N)nn3)CC2)nc(N2CCN(C(=O)CCCCCCCCCCNC(=O)[C@H](CO)n3cc(CCCSC)nn3)CC2)n1`, 38.5%; as for `OC(c1nc2ccc(F)cc2[nH]1)C(O)c1nc2ccc(F)cc2[nH]1` (centres undefined), 24.7%.
`CCC(C)C(=O)Nc1ccccc1N1CCN(c2ccc(F)cc2)CC1` (centres undefined): the activation (%Activity, negative = activation) was 13.6%.
As for `COc1c(O)cc2oc(-c3ccc(O)c(O)c3)cc(=O)c2c1O`, the figure is -36.9%; as for `c1ccc(CSCCc2ccncc2)cc1`, -33.2% (active).
The value for `COc1cccc(/C=N\NC(=O)C2=NNC(=O)C2C)c1O` (centres undefined) was 34.8%; that for `CCC(C(=O)Nc1ccc(C(C)C)cc1)c1ccccc1` (centres undefined) was -30.6%; that for `c1ccc2[nH]c(-c3nc4ccccc4[nH]3)nc2c1` was 10.7%.
Consider `NC(=O)COc1ccc(NC(=O)c2ccccc2-c2ccccc2)cc1`, for which the activation (%Activity, negative = activation) is 9.49%.
As for `CC(=O)c1ccc(NC(=O)C2CCCN2S(=O)(=O)c2cccs2)cc1` (centres undefined), the figure is -85.1% (active); as for `O=C(Nc1cccc(-c2cccc(Cl)c2)c1)C1CCN(C2CCC2)CC1`, -7.84%; as for `Cc1cccc(NS(=O)(=O)c2cccc(C(=O)NNC(=O)c3ccccc3O)c2)c1`, 29.2%.

These data come from PubChem BioAssay AID434926 (Sanford-Burnham Center for Chemical Genomics, 2010).
